# Many of the other results were omitted from the sample, so hits are more common in it than they were.
# miR-122 inh = miR-122 sensor activation; Huh7 psiCHECK-miR122 Renilla luciferase sensor, 48 h; activation, % at 12.5 µM; 340,000 tested, 0.14% active; AID 623901;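 active = mean activation of 30% or more, with every replicate also reaching 30%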;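 note: 0% = median of neutral control wells and 100% = median of positive control wells; higher luciferase signal means stronger suppression of miR-122 activity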
# * hit, by the source's call.
SMILES,miR-122 inh
Cc1ccc(-c2cnc3c(c2)C(=O)N([C@@H](C)CO)C[C@@H](C)[C@@H](CN(C)C(=O)Cc2ccncc2)O3)cc1,10
COc1ccc(-c2c(C)nn3c(N)c(-c4ccccc4)cnc23)cc1OC,45*
C[C@H]1CN([C@@H](C)CO)S(=O)(=O)c2ccc(-c3ccccc3F)cc2O[C@H]1CN(C)S(C)(=O)=O,7
O=C(NC(=S)NCc1ccc2c(c1)OCO2)c1ccccc1,-111
COC(=O)C[C@H]1CC[C@H]2[C@H](COc3ccc(NC(=O)Nc4ccccc4C)cc3C(=O)N2C)O1,-117
C[C@@H]1CN([C@@H](C)CO)C(=O)c2cc(-c3ccc(C(=O)N(C)C)cc3)cnc2O[C@H]1CN(C)Cc1ccc(C(=O)O)cc1,5
C[C@H](CO)N1C[C@H](C)[C@H](CN(C)Cc2ccc(C(=O)Nc3ccccc3N)cc2)Oc2ccc(NC(=O)C3CCCCC3)cc2CC1=O,-95
O=C(Nc1ccc(S(=O)(=O)NCCc2ccccc2)cc1)c1ccc(Br)o1,-201
C[C@@H]1CN([C@H](C)CO)C(=O)c2cc(-c3cccc(F)c3)cnc2O[C@H]1CN(C)C(=O)C1CCOCC1,-6
CCOc1ccc(-c2cc(N)n(S(=O)(=O)c3ccc(OC)c(OC)c3)n2)cc1,-92
COCC(=O)Nc1ccc2c(c1)OC[C@H](C)N(C(C)=O)C[C@H](C)[C@H](OC)CN(C)C2=O,-2
CC(C)(C)C(=O)C1=C(O)C(=O)N(Cc2ccccc2)C1c1ccccc1F (stereo not drawn),-239
C[C@H](CO)N1C[C@H](C)[C@@H](CN(C)C(=O)Nc2ccccc2)Oc2cc(C#Cc3ccccc3)ccc2S1(=O)=O,-9
O=C1/C(=C/c2ccncc2)CCC/C1=C\c1ccncc1,78*
C[C@H](O)C#Cc1cnc2c(c1)C(=O)N([C@@H](C)CO)C[C@H](C)[C@@H](CN(C)C(=O)CN(C)C)O2,-4
CCN(CC(=O)NCc1cccs1)C(=O)c1cccc(S(=O)(=O)Nc2cccc(C)c2)c1,-95
CCN(CC)CCOc1cccc(C(C)C)c1,36*
CCC(=O)N(C)C[C@H]1Oc2cc(C#C[C@@H](C)O)ccc2S(=O)(=O)N([C@H](C)CO)C[C@H]1C,1
CO[C@@H]1CN(C)C(=O)c2ccc(NC(=O)c3ccc(Oc4ccccc4)cc3)cc2OC[C@H](C)NC[C@@H]1C,37*
CCC(=O)N(C)C[C@@H]1Oc2cc(-c3cccc(C#N)c3)ccc2S(=O)(=O)N([C@@H](C)CO)C[C@H]1C,1
CC(C)CC#Cc1ccc2c(c1)O[C@H](CN(C)C(=O)NC1CCCC1)[C@@H](C)CN([C@H](C)CO)S2(=O)=O,-56
C[C@@H]1CN([C@@H](C)CO)C(=O)c2cc(/C=C/c3ccccc3)cnc2O[C@@H]1CN(C)S(=O)(=O)c1ccc(F)cc1,5
O=C(NC1CCCC1)C(c1ccccc1F)N(C(=O)Cc1cccs1)c1ccc2c(c1)OCCO2 (stereo not drawn),-172
O=c1c2c3c(sc2nc2n1CCC2)CCCC3,32*
Cc1ccc(S(=O)(=O)c2cccc(S(=O)(=O)N3CCCC3)c2)cc1S(=O)(=O)N1CCCC1,-110
SMILES,miR-122 inh
C[C@@H]1CN([C@@H](C)CO)C(=O)c2cc(-c3ccc(F)cc3)cnc2O[C@@H]1CN(C)CC1CCOCC1,-3
CO[C@H]1CN(C)C(=O)c2cc(NC(C)=O)ccc2OC[C@@H](C)N(C(=O)CN(C)C)C[C@H]1C,-3
COc1ccc(S(=O)(=O)Nc2cc(C)cc(C)n2)c2ccccc12,31*
COc1ccc(NC(=O)Nc2ccc3c(c2)CC(=O)N([C@@H](C)CO)C[C@@H](C)[C@H](CN(C)C(=O)NC(C)C)O3)cc1,-101
CCOc1cc(C)c(C(C)C)cc1S(=O)(=O)n1ccc(C)n1,-92
COc1ccccc1C#Cc1cnc2c(c1)C(=O)N([C@H](C)CO)C[C@H](C)[C@@H](CN(C)C(=O)c1ccc3c(c1)OCO3)O2,35*
C[C@@H]1CN([C@@H](C)CO)C(=O)c2cc(C#Cc3ccccn3)cnc2O[C@@H]1CN(C)Cc1cncnc1,-7
COC(=O)C[C@H]1CC[C@H]2[C@H](COc3ccc(NS(=O)(=O)c4ccc(F)cc4)cc3C(=O)N2C)O1,37*
C/C=C/c1ccc2c(c1)O[C@H](CN(C)C(=O)c1cnccn1)[C@H](C)CN([C@H](C)CO)S2(=O)=O,33*
Cc1ccc(-c2cnc3c(c2)C(=O)N([C@@H](C)CO)C[C@H](C)[C@@H](CN(C)Cc2ccccc2F)O3)cc1,-3
CC(=O)N(C)C[C@@H]1Oc2cc(C#CC3(O)CCCC3)ccc2S(=O)(=O)N([C@H](C)CO)C[C@H]1C,3
CCCNC(=O)C[C@@H]1CC[C@@H]2[C@@H](COc3ccc(NC(=O)Nc4ccccc4F)cc3C(=O)N2C)O1,50*
C[C@@H]1CN([C@@H](C)CO)C(=O)c2cc(Br)cnc2O[C@@H]1CN(C)Cc1cccc(F)c1,6
C[C@H]1CN([C@@H](C)CO)S(=O)(=O)c2ccc(-c3ccc(C(=O)N(C)C)cc3)cc2O[C@@H]1CN(C)C(=O)Cc1ccccn1,2
C[C@H]1CN([C@@H](C)CO)C(=O)c2cc(-c3ccc(F)cc3)cnc2O[C@H]1CN(C)Cc1ccccn1,-5
COc1cc(/C=C/C(=O)Nc2ccc(N3CCCCC3)c(S(=O)(=O)Nc3ccccc3Cl)c2)cc(OC)c1OC,-289
C/C=C/c1ccc2c(c1)O[C@H](CN(C)C(=O)c1cccnc1)[C@@H](C)CN([C@@H](C)CO)S2(=O)=O,-13
C[C@H]1CN([C@@H](C)CO)S(=O)(=O)c2ccc(C#Cc3ccc(F)cc3)cc2O[C@H]1CN(C)S(=O)(=O)c1cn(C)cn1,1
COc1ccc(S(=O)(=O)N(C)C[C@@H]2Oc3ncc(/C=C/c4ccccc4)cc3C(=O)N([C@@H](C)CO)C[C@@H]2C)cc1,42*
CCOc1ccc2cc(C3CC(c4ccco4)=NN3S(C)(=O)=O)c(=O)[nH]c2c1 (stereo not drawn),-126
CNC[C@@H]1Oc2cc(C#CC(C)C)ccc2S(=O)(=O)N([C@@H](C)CO)C[C@H]1C,-3
CCC(=O)Nc1ccc(C(=O)Nc2cccc(C)n2)cc1,-218
CCN(CC)C(=O)CN(c1cc2c(cc1OC)oc1ccccc12)S(=O)(=O)c1ccccc1,-100
CC(=O)N(C)C[C@@H]1Oc2cc(C#C[C@H](C)O)ccc2S(=O)(=O)N([C@H](C)CO)C[C@@H]1C,4
C[C@H]1CN([C@@H](C)CO)S(=O)(=O)c2ccc(C#Cc3ccccc3)cc2O[C@@H]1CN(C)S(=O)(=O)c1ccccc1F,-33
SMILES,miR-122 inh
COc1ccc(CN(C(=O)c2ccc(-c3ccccc3)[nH]2)C(C(=O)NCC2CCCO2)c2ccc(C)o2)cc1 (stereo not drawn),-230
COc1ccc(C#Cc2ccc3c(c2)O[C@@H](CN(C)C(=O)NC2CCCCC2)[C@@H](C)CN([C@@H](C)CO)S3(=O)=O)cc1,-13
C[C@H]1CN([C@@H](C)CO)C(=O)c2cc(-c3cccc(F)c3)cnc2O[C@@H]1CN(C)Cc1ccncc1,1
CC(C)C(=O)Nc1ccc2c(c1)C(=O)N(C)[C@H]1CC[C@H](CC(=O)NCc3cccc(F)c3)O[C@@H]1CO2,-300
COc1ccc(Cl)cc1N(CC(=O)N(C)C)S(=O)(=O)c1ccc(C)c([N+](=O)[O-])c1,-101
COc1ccc(-c2cnc3c(c2)C(=O)N([C@@H](C)CO)C[C@@H](C)[C@@H](CN(C)Cc2ccccn2)O3)cc1,1
COc1cccc(-c2cnc3c(c2)C(=O)N([C@@H](C)CO)C[C@@H](C)[C@H](CN(C)Cc2ccccc2)O3)c1,-7
C[C@@H]1CN([C@H](C)CO)S(=O)(=O)c2ccc(C#C[C@@H](C)O)cc2O[C@H]1CN(C)CC1CCOCC1,-36
C[C@H](CO)N1C[C@H](C)[C@@H](CN(C)Cc2ccc(-c3ccccc3)cc2)Oc2ccc(NC(=O)Cc3ccccc3)cc2CC1=O,35*
O=C(Nc1ccc(Cn2cccn2)cc1)c1ccc(COc2ccccc2Br)cc1,31*
COc1ccc(OCc2cc(C(=O)NCCc3ccccc3)no2)c(Cl)c1,-111
COc1cccc(C2(c3cccc(OC)c3)CC2C(=O)Nc2ccc(F)cc2)c1 (stereo not drawn),-108

# Source: PubChem (Broad Institute)
